# From PubChem BioAssay
# Marburg entry inh: Marburg virus entry inhibition | Marburg virus pseudotyped entry inhibition, cell reporter | Potency, µM (doses to about 37.8 µM), inactives show at the highest dose activity change, negative = inhibition, hits mostly inhibitors | hit rate 1.8% among 300,000 | AID 540276; calls by dose curve; tested in HEK293 cells
# FMDV inh: antivirals against foot and mouth disease virus; FMDV antiviral cell-based qHTS; Potency, µM (doses to about 57.9 µM), for the others: top-dose activity change, negative = inhibition, hits mostly inhibitors; hit rate 1.2% among 410,000; calls by dose curve; tested in HEK293T cells; further: read-out not given here; nearly all actives have a fitted effect of over 45% in size
# Vaccinia Venus: inhibitors of vaccinia virus (Venus reporter); AID 720580; Vaccinia virus Venus reporter expression, fluorescence; Potency, µM (series often up to 36.5 µM), for the others: top-dose activity change, negative = inhibition, most hits filed as inhibitors; hit rate 0.46% among 330,000; calls by dose curve; tested in A549 cells; further: nearly all actives have a fitted effect of over 30% in size
# Lassa entry inh: Lassa virus entry inhibition; Potency, µM (doses to about 37.9 µM), for the others: at the top dose activity change, negative = inhibition, actives largely listed as inhibitors; Lassa virus pseudotype entry inhibition, cell reporter; AID 540256; hit rate 1.2% among 300,000; calls by dose curve; tested in HEK293 cells; further: nearly all actives have a fitted effect of over 50% in size
# HCV inhibitor: inhibitors of hepatitis C virus infection; Huh7.5.1 HCVcc-Cre infection, luciferase reporter, 44 h; hit rate 3.4% among 340,000; Potency, µM (series often up to 41.8 µM), for the others: at the highest dose activity change, negative = inhibition, actives largely listed as inhibitors; AID 651820; active means well fitted inhibition curve with a large enough effect; inconclusive means small, poorly fitted or top-dose-only effect, or another doubt; inactive means no such curve, though single readings can be large or run the other way
#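 HCVcc-Cre virus at an moi near 0.5 was added right after compound to cells cultured 4 h from seeding (1,000 cells/well). Luciferase activity was determined 44 h later, 15 min after substrate addition at RT.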
# VACV mCherry inh: inhibitors of vaccinia virus infection (mCherry reporter signal). Vaccinia virus mCherry reporter infection, fluorescence. Potency, µM (titrated, usually from 36.5 µM), inactives show at the highest dose activity change, negative = inhibition, actives largely listed as inhibitors. hit rate 0.63% among 310,000; calls by dose curve; tested in A549 cells; further: nearly all actives have a fitted effect of over 35% in size
# Numbers without * were called inactive; i = inactive; ? = inconclusive; . = no result shown; [ ] = another dose, or the depositor's remark. In the library only some 5.3% were active in any assay of this set; here they are far more common. On the % scale 0 is the no-effect control and ±100 the full control effect; potency means the concentration at half of the fitted maximal effect.
SMILES,Marburg entry inh,FMDV inh,Vaccinia Venus,Lassa entry inh,HCV inhibitor,VACV mCherry inh
COc1ccccc1N1CCN(S(=O)(=O)c2c(C)nc3sccn3c2=O)CC1,.,-1%,-17%,5%[46.1 µM],.,-14%
COC1=C(OC)C(Cl)=C(CC2C(=O)OC(C)(C)OC2=O)CC1,-16%[46.1 µM],.,.,.,.,.
COc1cc(Br)c(/C=C/c2ccc3cccc(O)c3n2)cc1OC,.,14%,.,.,10µM*,.
Cc1ccccc1C(=O)Nc1nc(-c2nnn(-c3ccc(C(C)C)cc3)c2C)ns1,.,-19%,-17%,33%[46.1 µM],.,-15%
NC(Cc1ccc(Cl)cc1)c1csc(Nc2ncccn2)n1 (centres undefined),.,-18%,7.9µM*,.,.,10µM*
COc1ccc(/C=N/NC(=O)CSc2nnc(CCCc3ccc(OC)c(C)c3)o2)cc1,?,-27%,?,7.9µM*,-14%,.
COc1ccc2c(c1)c1c(c(=O)n(-c3ccccc3C)c(=O)n1CC(=O)NCc1ccc(C)cc1)n2C,.,-29%,-16%,21%[46.1 µM],.,-10%
CNC(=O)c1cc(-c2cccs2)on1,.,.,?,.,.,-26%
CCCCn1c(=O)c(C(=O)NCc2ccco2)c(O)c2ccccc21,-17%[46.1 µM],-11%,-9%,-21%[46.1 µM],14µM*,i
O=C(C1=C(O)C(=O)N(CCCN2CCOCC2)[C@H]1c1ccccn1)c1cc2ccccc2o1,3%,.,.,.,.,.
COc1ccc(CCN(C)C(=O)c2cnn(-c3nccc(-c4ccc(C)o4)n3)c2C)cc1OC,.,32%,-11%,.,.,-17%
CC(C)Cc1nc(N2CCN(C(=O)c3ccco3)CC2)c(C#N)c2c1CCC2,?,25µM*,-13%,?,?,-20%
Cn1nc(CC(=O)NC2CCCCCC2)c2ccccc2c1=O,.,?,-22%,.,3.2µM*,i
O=C(N/N=C/c1ccccc1Cl)c1[nH]c2ccc(Br)cc2c1-c1ccccc1,2.5µM*,-19%,i,?,4µM*,?
S=c1nc[nH]c2c1sc1nc(-c3ccccc3)c3c(c12)CCCC3,.,-29%,?,.,-3%,14µM*
COc1cccc(-c2nc(Cn3c(=O)cc(C)c4c(C)nn(-c5ccccc5)c43)c(C)o2)c1OC,.,2%,1%,-13%[46.1 µM],.,2%
COc1cc2[nH]c3c(N4CCN(c5ccc(Cl)cc5)CC4)ncnc3c2cc1OC,?,-22%,?,1%,?,-13%
CCN1CCN(Cc2c(O)ccc3oc(C)c(C(=O)Nc4ccc(OC)cc4)c23)CC1,-14%[46.1 µM],-19%,-4%,-9%[46.1 µM],.,-9%
COc1cccc2[nH]c3c(N4CCC(C)CC4)ncnc3c12,-6%,-29%,.,-1%,?,.
COc1ccc(CNC(=O)Cc2nn(C)c(=O)c3ccccc23)cc1,?,16µM*,?,-24%,?,.
CC#CCN1C(=O)NC(c2ccccc2)C(C#N)=C1C (centres undefined),23%[14.2 µM],.,.,.,.,.
CCOc1cc(N2CCOCC2)c(OCC)cc1NC(=O)c1ccc(OC)cc1,?,-22%,-4%,-23%,4.5µM*,-10%
CC(=O)Nc1ccc2[nH]c3ccccc3c2c1,26%,.,-9%,22%,-9%,-16%
C/C(=N\OCc1ccc(C#N)cc1)c1ccccc1,.,87%,.,.,3%,.
CC(C)Cn1c(=O)c(C(=O)Nc2cnccn2)c(O)c2ccccc21,19%,-10%,11%,2%,2%,-3%
SMILES,Marburg entry inh,FMDV inh,Vaccinia Venus,Lassa entry inh,HCV inhibitor,VACV mCherry inh
Cc1ccc(N(Cc2cc(=O)[nH]c3ccccc23)C(=O)CCl)c(C)c1,?,35µM*,?,?,?,?
COc1ccc(CN2CCN(C(c3ccc(F)cc3)c3ccc(F)cc3)CC2)c(OC)c1OC,.,-24%,-20%,.,1µM*,-9%
Cn1c(=O)c2c(nc(-c3ccc(N(CCCl)CCCl)cc3)n2C)n(C)c1=O,?,32µM*,-22%,?,?,?
COC(=O)C1CCN(Cc2ccc3c(c2)CN(C(=O)c2cc(C)nc(C)n2)CCO3)CC1,.,5%,-9%,.,.,-16%
OC1(c2cccnc2)CCN(Cc2ccc3c(c2)CN(Cc2ccc4nsnc4c2)CCO3)CC1,.,?,-21%,.,.,-25%
CCOC(=O)[C@H](c1ccccc1)N1CCN(c2ccc(OC)cc2)CC1,1%,.,.,.,.,.
Cc1ccc(OCC(=O)NCC(=O)OCc2cc(=O)n3nc(CC(C)C)sc3n2)cc1,.,-23%,0%,0%[46.1 µM],.,2%
COc1cccc(N2CCN(c3ncnc4c3[nH]c3ccccc34)CC2C)c1 (centres undefined),.,.,.,.,10µM*,.
COc1cc(-c2c(C#N)c(N)nc(SCc3ccncc3)c2C#N)cc(OC)c1OC,?,?,-22%,?,6%,-12%
Cc1ccc(-n2ncc3c(N4CCN(Cc5ccccc5)CC4)ncnc32)cc1,.,?,-8%,14%[46.1 µM],.,-17%
O=C(Nc1nccs1)c1cc2c(s1)CCCCC2,?,8.9µM*,?,?,-19%,.
C/C(=N\OCc1cccc(C(=O)O)c1)c1ccc(Cl)cc1,?,10µM*,-6%,?,3%,i
CCOC(=O)C(=Cc1cn(C)c2ccc(S(=O)(=O)N(C)C)cc12)C(=O)OCC,-22%[46.1 µM],32µM*,-10%,-6%[46.1 µM],-25%,-29%
CCOC(=O)NN=C1C[C@@H](O)[C@@H](O)[C@@H]2[C@H]3C(=O)N(C[C@@H]4CCCO4)C(=O)[C@@H]3CC[C@H]12,6%[14.2 µM],.,.,.,.,.
CCSc1nnc2c(n1)OC(c1sccc1C)N(C(C)=O)c1ccccc1-2 (centres undefined),0%[46.1 µM],-16%,-16%,-14%[46.1 µM],.,-21%
CC1=C[C@@H](COCc2ccccc2)O[C@@]2(C1)C(=O)N(Cc1ccccc1C(F)(F)F)c1ccccc12,5%[14.2 µM],.,.,.,.,.
Cc1cc(C)c(NC(=O)Cn2c(=O)n(Cc3ccc(C(=O)NCc4ccco4)cc3)c(=O)c3sccc32)c(C)c1,-27%[46.1 µM],-3%,-4%[7.34 µM],?,.,0%[7.34 µM]
C/C(=N/OCO/N=C(\C)c1ccccc1)c1ccccc1,3.5µM*,-7%,8%,?,11%,-7%
COc1ccc(Br)cc1CN1CCCC(C(=O)N2CCCCCC2)C1 (centres undefined),?,?,-26%,?,3.2µM*,.
Cc1ccc(S(=O)(=O)Nc2ccc(Br)cc2C(NCC(=O)O)c2ccccc2)cc1 (centres undefined),-10%,-19%,-10%,14%,-24%,i
COCCN(C(=O)c1ccccc1)c1nc(-c2ccc(OC)cc2)cs1,.,15%,.,.,-4%,.
COc1ccc(CCNC(=O)c2ccc(CNc3nc(=S)[nH]c4ccccc34)cc2)cc1OC,4%[46.1 µM],-29%,-26%,.,10µM*,-24%
C=CCn1c(SCC#N)nc2cc(Cl)ccc2c1=O,.,.,-19%,.,.,17%
CN1CCN(c2ncc3nc(-c4cccc(C#N)c4)c(=O)n(CCC#N)c3n2)CC1,.,-13%,.,.,.,.
CCc1ccc(-c2nc(CSCC(=O)N3CCN(c4ncccn4)CC3)c(C)o2)cc1,-7%,22µM*,?,.,?,?
CSc1ccc(/C=N/Nc2nc(C)cc(C)n2)cc1,4%,10%,-6%,7.1µM*,3%,i
